Assay outcomes from PubChem.
This is a sample that favours compounds with a hit; in the whole collection about 9% have one here.
KinaseGlo FLuc: counter-screen: inhibitors of Kinase-Glo firefly luciferase | Kinase-Glo luciferase, ATP luminescence, 8 min | Potency, µM (titrated, usually from 38.3 µM), hits mostly inhibitors | actives 0.28% (n = 200,000) | AID 1379; further: nearly all actives have a fitted effect of over 60% in size
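Luminescence was the read-out, taken after 8-minute incubation at ambient temperature. Luciferase turned over luciferin with 10 uM ATP in imidazole pH 7.2 buffer containing KCl, MgCl2, Tween 20 and BSA.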
HTT cytoprotect: protects HTT-Q103 PC12 cells, measured by ATP | PC12 HTT-Q103 induced, cytoprotection, ATP luminescence, 40 h | actives 0.14% (n = 230,000) | Potency, µM (titrated, usually from 56.4 µM), usual class: activators; further: nearly all actives have a fitted effect of over 45% in size
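ATP quantification (ATPlite) reports survival of PC12 cells in which tebufenozide, 100 nM final, switches on Htt exon 1 with 103 glutamines linked to GFP; compounds are titrated.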
HPGD block: inhibitors of human 15-hydroxyprostaglandin dehydrogenase (HPGD); P15428; purified HPGD, NADH fluorescence kinetic, PGE2 substrate; Potency, µM, usual class: inhibitors; actives 4.3% (n = 150,000); AID 894; active means well fitted inhibition curve with a large enough effect, not every such curve was filed as active; inconclusive means small, poorly fitted or top-dose-only effect, or another doubt; inactive means no such curve, though single readings can be large or run the other way
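20 nM HPGD preincubated 15 min at room temperature with compound in 50 mM Tris-HCl pH 8, 0.01% Tween 20. Started with 1 mM NAD+ and 30 uM prostaglandin E2; NADH fluorescence (360/450 nm) read 5 times over 30-s intervals, last minus first.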
HttQ103 aggreg: reduces HttQ103-GFP aggregates in PC12 cells; PC12 HttQ103-GFP aggregates, Acumen cytometry, 40 h; actives 1.1% (n = 220,000); Potency, µM (highest dose often 46.1 µM), usual class: inhibitors; further: nearly all actives have a fitted effect of over 60% in size
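Quantitative HTS on tebufenozide-induced (100 nM) PC12 cells stably expressing polyQ103 Huntingtin exon 1–GFP. Reduction of bright GFP aggregates, detected by laser scanning cytometry after lysis, identified actives across the titration.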
ALDH1A1 block: ALDH1A1 (human) enzyme inhibition; actives 7.3% (n = 220,000); P00352; AID 1030; Purified ALDH1A1, NADH fluorescence, propionaldehyde substrate; Potency, µM (series often up to 75.3 µM), usual class: inhibitors; active means well fitted inhibition curve with a large enough effect, not every such curve was filed as active; inconclusive means small, poorly fitted or top-dose-only effect, or another doubt; inactive means no such curve, though single readings can be large or run the other way
Target sequence (P00352 whole entry, looked up): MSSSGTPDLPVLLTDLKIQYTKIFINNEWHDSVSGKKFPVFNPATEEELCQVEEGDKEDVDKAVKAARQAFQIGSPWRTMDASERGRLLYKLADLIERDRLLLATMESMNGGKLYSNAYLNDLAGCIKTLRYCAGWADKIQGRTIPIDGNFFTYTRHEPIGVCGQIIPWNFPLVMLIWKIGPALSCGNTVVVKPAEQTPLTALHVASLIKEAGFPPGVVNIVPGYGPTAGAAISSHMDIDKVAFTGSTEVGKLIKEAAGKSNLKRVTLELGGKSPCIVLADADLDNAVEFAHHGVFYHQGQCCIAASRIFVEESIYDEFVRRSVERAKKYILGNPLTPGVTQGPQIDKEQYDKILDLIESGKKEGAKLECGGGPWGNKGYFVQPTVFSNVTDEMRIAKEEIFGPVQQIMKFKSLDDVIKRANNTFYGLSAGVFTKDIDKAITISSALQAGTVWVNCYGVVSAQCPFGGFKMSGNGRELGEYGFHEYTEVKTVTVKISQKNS
Lamin A splicing: modulators of lamin A splicing; HeLa LMNA splicing GFP/RFP minigene ratio, 48 h; Potency, µM (doses to about 46.1 µM), actives largely listed as inhibitors; actives 0.01% (n = 200,000); AID 1487; active means well fitted inhibition curve with a large enough effect in the signal ratio, with a control signal flat, not every such curve was filed as active; inconclusive means small, poorly fitted or top-dose-only effect, or effect the other way, or a change in a side signal; the % refers to the signal ratio
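S3 HeLa stable clones carrying a lamin A-EGFP splicing minigene plus DsRed2 were seeded at 600 cells/well in Opti-MEM with 2% FBS, pin-dosed and incubated 48 h at 37°C. Acumen cytometry (488 nm) gave the GFP/RFP total-intensity ratio.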
Of the large screens only hits and unclear results are named; the others gave an inactive call. Unless noted, the call rests on the fitted dose curve; in most records, active means well fitted curve in the direction sought with a large enough effect; inconclusive means small, poorly fitted or top-dose-only effect, or another doubt; inactive means no such curve, though single readings can be large; an effect the other way counts as inactive or inconclusive.

Cc1ccc2[nH]c3c(N4CCc5ccccc5C4)ncnc3c2c1	HttQ103 aggreg 3.5µM
O=C(Nc1ccc(Cl)c(Cl)c1)Nc1nnc(-c2ccncc2)s1	HttQ103 aggreg inconclusive, ALDH1A1 block inconclusive, Lamin A splicing inconclusive
N#C/C(=C\c1cn(Cc2ccccc2C#N)c2ccccc12)C(=O)NCc1cccs1	HPGD block inconclusive, ALDH1A1 block 7.9µM
CCN(CC)S(=O)(=O)c1ccc(-n2cnnn2)c(C)c1	ALDH1A1 block inconclusive
Cc1nc2sc3c(c2c(=O)o1)CCC3	HPGD block 20µM, ALDH1A1 block 25.1µM
c1ccc(Cc2nnc(-c3ccccc3)o2)cc1	HPGD block 7.9µM
Cc1cc(C(F)(F)F)nc(Nc2nc(C)c3ccccc3n2)n1	none
S=C(Nc1ccccc1)Nn1cnnc1	HTT cytoprotect inconclusive, HPGD block 14µM, ALDH1A1 block 6.3µM
c1ccc(NCCSc2nc3ccccc3s2)cc1	none (no result: HttQ103 aggreg, Lamin A splicing)
CC(=O)Nc1ccc(-c2cc(NC(C)=O)n(-c3ccccc3)n2)cc1	none (no result: KinaseGlo FLuc, HPGD block)
O=c1[nH]c(=O)n(Cc2ccccc2)c2nc(-c3cccs3)n(CCO)c12	ALDH1A1 block inconclusive (no result: KinaseGlo FLuc, HPGD block)
CC1Cc2ccccc2N1C(=O)CSc1nnc(-c2ccccc2Cl)o1 (configuration not stated)	none (no result: KinaseGlo FLuc, HTT cytoprotect, HPGD block, HttQ103 aggreg, ALDH1A1 block)
Cn1sc(NC(=O)c2ccccc2Cl)nc1=O	HPGD block 14.1µM, ALDH1A1 block 11.2µM
COc1ccccc1NC(=O)CN1C(=O)C2(OCCCO2)c2ccccc21	ALDH1A1 block 22µM
COc1ccc2c(c1)CCc1c(C(=O)NCc3ccc(F)cc3)noc1-2	none
CC1(C)CC(=O)C2=C(C1)OC(N)=C(C#N)C2c1ccsc1 (configuration not stated)	ALDH1A1 block 25µM
COc1ccccc1NS(=O)(=O)c1cc(NC(=S)NCCN2CCOCC2)ccc1N1CCOCC1	HPGD block 18µM, HttQ103 aggreg inconclusive, ALDH1A1 block 25µM
COc1ccc(-c2nc3c(c4c2C[C@H](c2ccccc2)OC4)CN(S(=O)(=O)c2ccc(C#N)cc2)CC3)c(C)c1	ALDH1A1 block 0.501µM, Lamin A splicing inconclusive (no result: HttQ103 aggreg)
COc1cccc(NC(=O)COC(=O)c2ccc(S(=O)(=O)NCc3ccco3)cc2)c1	none
CCOC(=O)C1CCCN(C(=O)c2ccc(C)cc2O)C1 (configuration not stated)	HPGD block 14.1µM, ALDH1A1 block inconclusive
COc1ccc(C2=NN3C(=O)c4c(ccc(OC)c4OC)C3C2)cc1 (configuration not stated)	HTT cytoprotect inconclusive, HttQ103 aggreg inconclusive, ALDH1A1 block inconclusive
CC1CCCN(C(=O)C(C)Sc2nc(-c3ccccc3)cc(C(F)(F)F)n2)C1 (configuration not stated)	HPGD block 16µM, HttQ103 aggreg inconclusive, Lamin A splicing inconclusive
CCOc1ccccc1C(=O)N1CCC(n2nnc3cc(C)ccc32)CC1	none (no result: KinaseGlo FLuc, HPGD block)
C/C(=N\Nc1nc2ccccc2[nH]1)c1ccc(Cl)s1	Lamin A splicing inconclusive
c1ccc2c(c1)OCC(c1nnc3sc(-c4cnccn4)nn13)O2 (configuration not stated)	HPGD block 25µM, ALDH1A1 block 8.9µM
COc1cc(/C=C2/C(=O)c3cccc([N+](=O)[O-])c3C2=O)c(Br)cc1O	KinaseGlo FLuc 11µM, HPGD block 1.4µM, ALDH1A1 block 8.9µM, Lamin A splicing inconclusive (no result: HTT cytoprotect)
CC1CCC2C(=O)OC(Cc3ccccc3)CN2C1c1ccc(Br)cc1 (configuration not stated)	HTT cytoprotect inconclusive (no result: KinaseGlo FLuc, HPGD block, HttQ103 aggreg, Lamin A splicing)
CC(=O)N1CCN(c2ccc(Oc3ncnc4sccc34)cc2)CC1	HttQ103 aggreg 18µM
CC(C)n1c(N2CCN(C(=O)Nc3ccc(F)cc3F)CC2)nc2ccccc21	none
CCC(C)N1C(=O)S/C(=C/c2ccc3c(c2)n(C)c(=O)n3C)C1=O (configuration not stated)	HttQ103 aggreg inconclusive, ALDH1A1 block inconclusive (no result: HPGD block, Lamin A splicing)
COc1ccccc1-n1cnnc1SCC(=O)Nc1cccnc1Cl	ALDH1A1 block 25µM, Lamin A splicing inconclusive (no result: HPGD block)
Cc1ccc(C(O)(C(=O)NN(C(=O)c2ccccc2)c2ccccc2)c2ccc(C)cc2)cc1	none
O=C(O)COc1ccc(/C=N/n2c(COc3ccccc3)nc3ccccc3c2=O)cc1	ALDH1A1 block inconclusive (no result: KinaseGlo FLuc, HPGD block)
